# Reference: the supplement of paper PMC6555819
# Columns and labels:
# Test in all cases: PBM binding z-score (relative to random genomic background probes); higher = stronger binding; sequences stand for … in GC…GCGATTGACAGCGTAGAATGAAGG
# [1] = test system: FXR:RXRa (NR concentration 270 nM, RXRa partner concentration 90 nM)
# Method in brief: (§1)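 Custom Agilent 4×180K protein-binding microarrays carried double-stranded probes, each with a 34-nt variable region. These regions held direct-repeat seeds, single-nucleotide variants, half-site ablations and random human genomic background sequences. Ligand-free nuclear receptor dimers were incubated on the arrays for 1 h, antibodies against each partner (one per run) detected binding, and scanned fluorescence was regression-normalized. Binding z-scores take the random background probes as reference.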
# [2] = test system: LXRa:RXRa (NR concentration 270 nM, RXRa partner concentration 90 nM)
# Method in brief: as §1
# [3] = test system: LXRa homodimer (NR concentration 270 nM)
# Method in brief: as §1
# [4] = test system: LXRb:RXRa (NR concentration 270 nM, RXRa partner concentration 90 nM)
# Method in brief: as §1
# [5] = test system: LXRb homodimer (NR concentration 270 nM)
# Method in brief: as §1
# [6] = test system: PPARa:RXRa (NR concentration 270 nM, RXRa partner concentration 90 nM)
# Method in brief: as §1
# [7] = test system: PPARg:RXRa (NR concentration 180 nM, RXRa partner concentration 90 nM)
# Method in brief: as §1
# [8] = test system: PPARg:RXRa 270nM:90nM, anti-RXR (NR concentration 270 nM, RXRa partner concentration 90 nM)
# Method in brief: as §1
# [9] = test system: PPARg:RXRa 30nM:10nM, anti-RXR (NR concentration 30 nM, RXRa partner concentration 10 nM)
# Method in brief: as §1
# [10] = test system: PPARg:RXRa 90nM:30nM, anti-RXR (NR concentration 90 nM, RXRa partner concentration 30 nM)
# Method in brief: as §1
Sequence,PBM binding z-score [1],PBM binding z-score [2],PBM binding z-score [3],PBM binding z-score [4],PBM binding z-score [5],PBM binding z-score [6],PBM binding z-score [7],PBM binding z-score [8],PBM binding z-score [9],PBM binding z-score [10]
TCCAGTAGGTTACCAATGGGGCATTCAGCTTTCT,0.247,1.53,-0.513,0.676,-0.862,1.6,1.15,2.54,2.63,2.39
TCTGCTAGGTCAACGATCGTCAGCTAATCTGCTA,2.97,2.19,-0.465,1.24,-0.245,3.11,2.49,3.26,1.96,2.76
GCTTGTAGATCAAGGTAAAGAAAGACTAAGCTAA,-0.136,-0.278,-0.768,-0.413,-0.986,-0.222,0.0186,0.28,-0.318,-0.167
CCTTACGGGTCACTCACAGGTTATAGCATTTGGA,4.95,4.32,0.653,3.67,0.243,5.1,4.15,3.82,1.29,2.78
CCTTACGGGTCACTGCAGGTTATAGCATCGGAGT,5.36,7.22,1.13,5.01,0.0222,4.88,3.68,4.35,1.16,3.15
TCTGCTAGGTCAGATGGTCAGCTAACGAGCTGCC,1.36,0.977,-0.468,0.356,-0.258,1.86,1.57,2.53,1.8,2.34
GGAACGAGGGCATTCGAGTTGATTGCATGGCGAT,0.926,1.7,-0.316,0.105,-0.391,1.4,0.653,0.598,-0.244,0.242
CAAACTAGGTCAAGGTTAAAGTCGGTTTGTGCCA,4.21,3.75,1.17,2.93,0.57,5.22,9.29,8.04,6.64,9.18
TCAGACAGGTGAAGGTAATTCAGGTACGCAGTCG,1.15,1.22,-0.0461,1.11,0.0602,1.41,0.743,2.25,3.9,3.02
TGTGAAAGTTCAAAGGTAACGTAAGTATCCACAC,6.55,5.73,4.61,4.36,2.11,5.49,6.77,6.84,4.1,6.25
ATACCAATGTGATCGTGAGGTCGTTGATACTAAC,1.13,0.684,0.704,0.894,-0.063,0.905,0.346,0.198,0.123,0.295
CCTTACGGGTCACTGACAGGTTATAGCTTTTGGA,4.62,4.13,0.331,3.35,-0.0774,4.88,3.89,4.21,1.73,3.06
GGAACGAGGGGATTCGAGTTGATAGCATGGCGAT,-0.431,-0.53,-0.577,-0.641,-0.654,-0.413,0.315,-0.471,-0.474,-0.523
ATCCAAAGGTCGTGAGGTGAGTATACAGAAAGGC,5.79,4.82,0.975,3.77,0.687,5.37,5.62,5.62,2.33,4.08
ATCGAAAGGTCGAGATGAGTATAGAGAAAGGGAA,3.74,3.2,0.146,2.54,0.748,4.2,2.56,2.97,0.989,2
TCTTGTGGATCAACAGGAGGTTAAGAAAGATCGA,0.0119,1.31,-0.115,0.808,-0.625,1.19,0.00768,1.18,2.49,1.87
TTCCCAAGGTGAGCTGAGGTCGTTGATCCAACTC,3.13,1.59,-0.148,0.959,-1.02,1.55,-0.346,0.767,-0.184,0.534
CCTTCCGGGTCACGAGGTTATAGCACGACGAGCG,5.95,4.51,0.67,3.92,0.139,5.88,7.46,6.88,3.82,6
GCAGACAGGTGAAACGGAGGTAACTCAGGGTGGC,-0.223,0.247,-0.497,-0.0336,-0.922,0.977,0.646,0.393,-0.282,0.0488

Sequence,PBM binding z-score [1],PBM binding z-score [2],PBM binding z-score [3],PBM binding z-score [4],PBM binding z-score [5],PBM binding z-score [6],PBM binding z-score [7],PBM binding z-score [8],PBM binding z-score [9],PBM binding z-score [10]
AGAATGAGGTTATACGTAGATCAGGAAAGAAAGT,2.11,1.99,0.118,1.76,0.0606,3.08,2.02,1.97,0.878,1.47
CCTAACGGGTCACTGACAGGTTATAGCATTTGGA,4.16,3.46,0.268,2.65,-0.0444,4.42,3.07,3.01,0.84,1.88
GCAGACAGGTGAAACGCAGTTAACTCAGGGTGGC,-0.413,-0.168,-0.315,-0.381,-1.38,0.714,0.486,-0.149,-0.977,-0.452
CTACCAAGGTGAACAAGGTAGTTGATTACTATTC,0.29,0.269,-0.28,0.647,-0.774,1.19,0.675,0.808,0.0377,0.215
ATATGTAGGTTATCCGGTCATTCAGTTTGCGCAT,1.83,2.69,4.12,1.78,1.15,3.71,5.51,5.16,2.68,4.49
CGAACGAGGGCATGAGTTCATAGCAAATGCCGAT,2.26,2.23,1,1.51,-0.903,3.24,2.37,2.91,0.55,2.23
TAGCCTAGGTCAGATCGGGCCAGCATACGCTATA,2.37,0.982,-0.589,0.386,-0.807,1.52,0.739,0.901,-0.0521,0.135
CCTAGCAGGCCAGGGTGACTCAAGCATTTCGCTT,-0.306,-0.411,-0.589,-0.526,-1.43,0.023,-0.26,-0.0399,-0.987,-0.126
CCTATTACTTGACCATAAGGGCAACCGAAGCTCG,1.19,0.716,0.834,1.06,1.31,0.711,0.8,0.339,0.281,0.247
CAAACTATGTCACCGGAAGGTCAAAGTCCGCATG,3.73,3.78,4.13,3.89,1.52,4.37,3.69,4.08,1.4,2.98
GCTGCTAGGTAAACTGATGGTCAGCTAAAGCTCG,-0.373,-0.492,-0.956,-0.723,-0.701,-0.566,-0.301,-0.644,-0.739,-0.98
GCTGCTAGGTCAAGTTGGTCAGCTAACGGGTACG,4.8,3.29,0.651,2.31,0.442,3.64,2.48,2.94,0.55,2.09
CATACAGGGTCAGCTGGGCCAGAGTAGGGACGGC,4.32,3.28,-0.0929,2.08,0.0372,4.46,2.85,3.35,0.594,2.16
CCTACTGGGCCATCAGTTCATTGATATCAACGTT,0.0577,-0.0476,0.218,0.257,-0.567,1.11,1.34,2.19,0.638,1.48
CCAGTCAGGTGAGAAGGTAACTCAGCCTCGATTA,0.104,0.00917,-0.218,-0.0607,-0.774,0.601,0.294,1.13,-0.0852,0.619
CTCGAAAGGTCGGTTGAGGTGAGTATGCGGATAA,2.51,1.72,-0.105,1.27,-0.0928,2.67,0.178,1.24,0.131,0.771
CCTCGGAGGACAACAGGAGGTCAGAGCGGCCAGA,1.36,2.25,2.24,1.42,-0.43,2.09,0.411,0.182,-0.715,-0.31
CGTCCAAGGTCAGCAGGTCTGTGAAAGCGACGTG,5.03,3.02,-0.272,2.06,-0.284,4.16,2.65,3.06,0.0215,1.57
CCGAGTAGGTTATCGGGCATTCAGGCAACGGTGA,0.12,0.322,0.154,-0.0205,-0.739,1.32,1.8,2.7,0.915,1.54
